# According to PubChem BioAssay (NCATS):
# Where “and” joins values, the source holds several entries; their conditions need not be identical. Equal entries are not always repeated. Records with an inconclusive call do not appear. Calls of active or inactive are those of the source. Unless noted, calls follow the shape of the full dose curve.
# Columns and labels:
# [1] = qHTS drug screen for cell cycle checkpoint inhibitors in PARPi-resistant BRCA-mutant ovarian cancer cell lines. (AID 1963452); conditions: PEO1/OlaR viability, CellTiter-Glo luminescence, 96 h, stronger effect = lower value
# Outline: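 PEO1, PEO4 and PEO1/OlaR ovarian cancer cells, 600 per well, exposed 96 h at 37C to a dilution series. Viability read by CellTiter-Glo luminescence, normalized to DMSO and empty wells; activity summarized as Z-AUC.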
# [2] = tested on: 7G8; experiment: qHTS profiling for inhibitors of Plasmodium falciparum proliferation (AID 504749; active = well fitted inhibition curve with a large enough effect; also: nearly all actives have a fitted effect of over 60% in size; also: potency is read from the fitted curve at half-maximal effect;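 as to activity, negative = inhibition: 0% = DMSO vehicle and full inhibition = artemisinin control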); conditions: P. falciparum in erythrocytes, SYBR Green DNA, 72 h; series mostly up to 28.7 µM
# Outline: (§1)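 In a 72 h erythrocytic culture (37 C, humidified, 5% CO2) at 2.5% hematocrit and 0.3% starting parasitemia, compounds were tested; SYBR Green I in detergent lysis buffer stained parasite DNA overnight.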
# [3] = tested on: CP191; experiment: as above; conditions: P. falciparum in erythrocytes, SYBR Green DNA, 72 h; series mostly up to 28.7 µM
# Outline: as §1
# [4] = tested on: CP194; experiment: as above; conditions: P. falciparum in erythrocytes, SYBR Green DNA, 72 h; series mostly up to 28.7 µM
# Outline: as §1
# [5] = tested on: CP201; experiment: as above; conditions: P. falciparum in erythrocytes, SYBR Green DNA, 72 h; series mostly up to 28.7 µM
# Outline: as §1
# [6] = tested on: CP203; experiment: as above; conditions: P. falciparum in erythrocytes, SYBR Green DNA, 72 h; series mostly up to 28.7 µM
# Outline: as §1
# [7] = tested on: CP211; experiment: as above; conditions: P. falciparum in erythrocytes, SYBR Green DNA, 72 h; series mostly up to 28.7 µM
# Outline: as §1
# [8] = tested on: CP215; experiment: as above; conditions: P. falciparum in erythrocytes, SYBR Green DNA, 72 h
# Outline: as §1
# [9] = as above; conditions: P. falciparum in erythrocytes, SYBR Green DNA, 72 h, at 28.7 µM (top of the series)
# Outline: as §1
# [10] = tested on: 3D7; experiment: as above; conditions: P. falciparum in erythrocytes, SYBR Green DNA, 72 h; series mostly up to 28.7 µM
# Outline: as §1
# [11] = tested on: AA1029; experiment: as above; conditions: P. falciparum in erythrocytes, SYBR Green DNA, 72 h; series mostly up to 28.7 µM
# Outline: as §1
# [12] = tested on: AS120; experiment: as above; conditions: P. falciparum in erythrocytes, SYBR Green DNA, 72 h; series mostly up to 28.7 µM
# Outline: as §1
# [13] = tested on: ATS189; experiment: as above; conditions: P. falciparum in erythrocytes, SYBR Green DNA, 72 h; series mostly up to 28.7 µM
# Outline: as §1
# [14] = tested on: C2A; experiment: as above; conditions: P. falciparum in erythrocytes, SYBR Green DNA, 72 h; series mostly up to 28.7 µM
# Outline: as §1
# [15] = tested on: CP185; experiment: as above; conditions: P. falciparum in erythrocytes, SYBR Green DNA, 72 h; series mostly up to 28.7 µM
# Outline: as §1
# [16] = tested on: CP192; experiment: as above; conditions: P. falciparum in erythrocytes, SYBR Green DNA, 72 h; series mostly up to 28.7 µM
# Outline: as §1
# [17] = tested on: CP217; experiment: as above; conditions: P. falciparum in erythrocytes, SYBR Green DNA, 72 h; series mostly up to 28.7 µM
# Outline: as §1
# [18] = tested on: CP238; experiment: as above; conditions: P. falciparum in erythrocytes, SYBR Green DNA, 72 h; series mostly up to 28.7 µM
# Outline: as §1
# [19] = measured here: PEO1 parental Z-AUC
compound,measurement,setting,value
C[C@H](Nc1ncnc2nc[nH]c12)c1cc2cccc(Cl)c2c(=O)n1-c1ccccc1,Z-AUC,[1],-0.68 (inactive) and -0.929 (inactive)
same,Z-AUC,[1]; [19],0.702 and -0.975
same,Z-AUC,[1]; measured here: PEO4 Z-AUC,0.729 and -0.588
COCC(=O)NC/C=C/c1ccc2ncnc(Nc3ccc(Oc4ccc(C)nc4)c(C)c3)c2c1,Z-AUC,[1],-0.178 (inactive)
same,Z-AUC,[1]; [19],-0.29
same,Z-AUC,[1]; measured here: PEO4 Z-AUC,-0.0701
Fc1ccc2[nH]ccc2c1-c1nc(N2CCOCC2)c2sc(CN3CCN(CC4CC4)CC3)cc2n1,Z-AUC,[1],-0.813 (inactive)
same,Z-AUC,[1]; [19],-0.565
same,Z-AUC,[1]; measured here: PEO4 Z-AUC,-0.474
CCn1nc(C2CCN(C(=O)CCO)CC2)nc1-c1cnc(N)c(-c2nnc(C(C)(C)C)o2)n1,Z-AUC,[1],0.285 (inactive)
same,Z-AUC,[1]; [19],0.385
same,Z-AUC,[1]; measured here: PEO4 Z-AUC,0.568
Cn1ncc(Cl)c1-c1cc(C(=O)N[C@H](CN)Cc2ccc(F)c(F)c2)sc1Cl,Z-AUC,[1],0.188 (inactive)
same,Z-AUC,[1]; [19],0.381
same,Z-AUC,[1]; measured here: PEO4 Z-AUC,-0.0194
CN1CCN(c2ccc(-c3cccc(CN4CCOCC4)c3)cc2NC(=O)c2c[nH]c(=O)cc2C(F)(F)F)CC1,Z-AUC,[1],0.777 (inactive)
same,Z-AUC,[1]; [19],0.269
same,Z-AUC,[1]; measured here: PEO4 Z-AUC,0.524
COC1C(OC(=O)/C=C/C=C/C=C/C=C/C(=O)O)CCC2(CO2)C1C1(C)OC1CC=C(C)C (stereo not drawn),Potency,[2],5.6 nM (active)
same,Potency,[3],50.1 nM (active)
same,Potency,[4],536 nM (active)
same,Potency,[5],7570 nM (active)
same,Potency,[6],2690 nM (active)
same,Potency,[7],37.9 nM (active)
same,Potency,[8],6010 nM (active)
COc1ccccc1C(=O)Nc1cc2c(cc1N1CCCC1)n(C)c(=O)n2C,Z-AUC,[1],-1.16 (inactive)
same,Z-AUC,[1]; [19],-0.583
same,Z-AUC,[1]; measured here: PEO4 Z-AUC,-0.727
CCCOc1ccc2nc(NC(=O)OC)sc2c1,"activity, negative = inhibition",[9]; parasite line A,-2.17% (inactive)
same,"activity, negative = inhibition",[9]; parasite line B,4.31% (inactive)
same,Potency,[10],inactive
same,Potency,[2],inactive
same,Potency,[11],inactive
same,Potency,[12],inactive
same,Potency,[13],inactive
same,Potency,[14],inactive
same,Potency,[15],inactive
same,Potency,[3],inactive
same,Potency,[16],inactive
same,Potency,[4],inactive
same,Potency,[5],inactive
same,Potency,[6],inactive
same,Potency,[7],inactive
same,Potency,[17],inactive
same,Potency,[18],inactive
NCCOc1cc(C(=O)Nc2cc(OCCN)c3ccccc3n2)nc(C(=O)Nc2cc(OCCN)c3ccccc3n2)c1,Z-AUC,[1],-0.0869 (inactive)
same,Z-AUC,[1]; [19],-0.747
same,Z-AUC,[1]; measured here: PEO4 Z-AUC,-0.493
Cc1cc(C(=O)Nc2cc(Oc3ccc4nc(NC(=O)C5CC5)cn4n3)ccc2C)n(C)n1,Z-AUC,[1],-0.702 (inactive)
same,Z-AUC,[1]; [19],-1.33
same,Z-AUC,[1]; measured here: PEO4 Z-AUC,-1.31
COc1cccc(-c2cc(F)ccc2C2Cc3nc(N)nc(C)c3C(=O)N2)n1 (stereo not drawn),Z-AUC,[1],-1.35 (inactive)
same,Z-AUC,[1]; [19],-1.35
same,Z-AUC,[1]; measured here: PEO4 Z-AUC,-0.552
Cc1c(F)ccc(C(=O)Nc2cc([N+](=O)[O-])ccc2N2CCN(C)CC2)c1Cl,Z-AUC,[1],0.532 (inactive)
same,Z-AUC,[1]; [19],0.409
same,Z-AUC,[1]; measured here: PEO4 Z-AUC,-0.0381
COC(=O)Nc1cc(Nc2cc(NC3CC3)c3ncc(C#N)n3n2)c(Cl)c(N2CCN(C)CC2)c1,Z-AUC,[1],-1.26 (inactive)
same,Z-AUC,[1]; [19],-0.992
same,Z-AUC,[1]; measured here: PEO4 Z-AUC,-1.22
CN1CCN(C2CCN(C(=O)Nc3cc(Oc4ccc(NC(=O)C5(C(=O)Nc6ccc(F)cc6)CC5)c(F)c4)ccn3)CC2)CC1,Z-AUC,[1],0.53 (inactive)
same,Z-AUC,[1]; [19],0.13
same,Z-AUC,[1]; measured here: PEO4 Z-AUC,-0.114
c1ccc(-c2ccc(CNc3nc(-c4ccccn4)nnc3-c3ccccc3)cc2)cc1,Z-AUC,[1],-1.09 (inactive)
same,Z-AUC,[1]; [19],-0.646
same,Z-AUC,[1]; measured here: PEO4 Z-AUC,-0.501
CC(C)(CNC(=O)c1cccc(-c2noc(C(F)(F)F)n2)c1)c1coc(-c2ccccc2)n1,Z-AUC,[1],0.0442 (inactive)
same,Z-AUC,[1]; [19],0.732
same,Z-AUC,[1]; measured here: PEO4 Z-AUC,0.975
N#Cc1ccnc(Nc2cc(C3CCN(C4COC4)CC3)cc(N3CCC(F)(F)C3)n2)c1,Z-AUC,[1],-0.647 (inactive)
same,Z-AUC,[1]; [19],-0.398
same,Z-AUC,[1]; measured here: PEO4 Z-AUC,0.109
Cn1ncnc1[C@H]1c2n[nH]c(=O)c3cc(F)cc(c23)N[C@@H]1c1ccc(F)cc1,Z-AUC,[1],0.447 (inactive)
same,Z-AUC,[1]; [19],-1.15
same,Z-AUC,[1]; measured here: PEO4 Z-AUC,-0.329
N#Cc1ccc(COC[C@H]2O[C@@H](n3c(NCc4ccc(Cl)c(Cl)c4)nc4c(N)ncnc43)[C@H](O)[C@@H]2O)cc1,Z-AUC,[1],-0.735 (inactive)
same,Z-AUC,[1]; [19],-0.265
same,Z-AUC,[1]; measured here: PEO4 Z-AUC,0.0878
COc1cc2c(cc1OC(C)C)[C@H](c1ccc(Cl)cc1)N(c1ccc(N(C)CC3CCC(N4CCN(C)C(=O)C4)CC3)cc1)C(=O)C2 (stereo partly drawn),Z-AUC,[1],0.694 (inactive)
same,Z-AUC,[1]; [19],0.366
same,Z-AUC,[1]; measured here: PEO4 Z-AUC,0.545
Nc1nccc(-c2c(-c3ccc(F)cc3)ncn2C2CCCCC2)n1,Z-AUC,[1],-0.78 (inactive)
same,Z-AUC,[1]; [19],1.09
same,Z-AUC,[1]; measured here: PEO4 Z-AUC,0.204
O=C([C@@H](Cc1cccc(C(F)(F)F)c1)NS(=O)(=O)c1cc(F)c2c(c1)CCNC2)N1CCCC1,Z-AUC,[1],-0.343 (inactive)
same,Z-AUC,[1]; [19],-0.218
same,Z-AUC,[1]; measured here: PEO4 Z-AUC,-0.109
CC(C)S(=O)(=O)c1ccc2nccc(Nc3ccc4scnc4c3)c2c1,Z-AUC,[1],-0.9 (inactive)
same,Z-AUC,[1]; [19],-0.597
same,Z-AUC,[1]; measured here: PEO4 Z-AUC,-0.874
Cc1cn(CCN2CCN(c3ccccc3-c3cc(C#N)cc(C(=O)NCCCN4CCCC4)c3)CC2)c2ccccc12,Z-AUC,[1],-0.259 (inactive)
same,Z-AUC,[1]; [19],-0.4
same,Z-AUC,[1]; measured here: PEO4 Z-AUC,-0.379
CN1CCN(c2ccc(OC(F)(F)F)c(Nc3ncc4c(n3)-c3c(c(C(N)=O)nn3CCO)CC4)c2)CC1,Z-AUC,[1],-0.858 (inactive)
same,Z-AUC,[1]; [19],-1.94
same,Z-AUC,[1]; measured here: PEO4 Z-AUC,-1.88
Cc1sc2c(c1C)C(c1ccc(Cl)cc1)=N[C@@H](CC(=O)Nc1ccc(OCCOCCOCCOCCNc3cccc4c3C(=O)N(C3CCC(=O)NC3=O)C4=O)cc1)c1nnc(C)n1-2 (stereo partly drawn),Z-AUC,[1],-1.58 (inactive)
same,Z-AUC,[1]; [19],-2.13
same,Z-AUC,[1]; measured here: PEO4 Z-AUC,-1.49
O=C(NCCCNc1nc(Nc2cccc(CN3CCOCC3)c2)ncc1C1CC1)C1CCC1,Z-AUC,[1],-0.249 (inactive)
same,Z-AUC,[1]; [19],-0.12
same,Z-AUC,[1]; measured here: PEO4 Z-AUC,-0.429
Cc1[nH]c2ccc(F)cc2c1-c1nc2c3cccnc3c3ncccc3c2[nH]1,Z-AUC,[1],-1.49 (inactive)
same,Z-AUC,[1]; [19],-0.715
same,Z-AUC,[1]; measured here: PEO4 Z-AUC,-1.31
CCn1c(=O)c(-c2ccc(-c3cncs3)cc2Cl)cc2cnc(Nc3ccc(N4CCN(C)CC4)cc3)nc21,Z-AUC,[1],-1.32 (inactive)
same,Z-AUC,[1]; [19],-0.743
same,Z-AUC,[1]; measured here: PEO4 Z-AUC,-0.961
